# Source: PubChem BioAssay (National Center for Advancing Translational Sciences (NCATS))
# Rows were chosen to be rich in hits. Some 17% of all compounds tested hit in one or more screens of this group.
# ClpP mod: qHTS Assay for Activators of ClpP; ATP-dependent Clp protease proteolytic subunit (Bacillus subtilis (strain 168)), P80244; purified B. subtilis ClpP, FRET peptide cleavage, 20 min; Potency, µM (titrated, usually from 57.5 µM); hit rate 1.9% among 340,000; active = well fitted falling curve with a large enough effect; inconclusive = small, poorly fitted or top-dose-only effect; inactive = no such curve, though single readings can be large or run the other way; note: the source files actives as falling curves though it sought activators and does not explain the sign; nearly all actives have a fitted effect of over 65% in size
# Target sequence (P80244 whole entry, looked up): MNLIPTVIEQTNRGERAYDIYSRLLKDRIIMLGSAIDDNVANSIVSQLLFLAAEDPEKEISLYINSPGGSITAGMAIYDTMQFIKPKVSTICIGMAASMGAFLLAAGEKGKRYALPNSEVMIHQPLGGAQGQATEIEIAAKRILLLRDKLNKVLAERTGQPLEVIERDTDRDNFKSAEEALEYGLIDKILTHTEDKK
#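 Purified B. subtilis ClpP, 10 microg/mL final in Tris/HCl pH8 with KCl, BSA, glycerol and Tween-20, cleaved an Abz/nitrotyrosine-quenched decapeptide. Fluorescence (ex 320, em 430) was read at 0 and 20 min at room temperature. Delta was normalized to 5.8 microM ADEP and DMSO/no-enzyme controls.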
# TDP1 cell CPT: DT40-hTDP1 cell growth loss with CPT; chicken DT40 Tdp1-/-;hTDP1 cells + 20 nM CPT, ATP luminescence, 48 h; Potency, µM (titrated, usually from 46.2 µM), hits mostly inhibitors; hit rate 12% among 420,000; AID 686979; note: nearly all actives have a fitted effect of over 55% in size
#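 Chicken DT40 Tdp1-/- cells stably complemented with human TDP1 were seeded at 400 cells/well in medium containing 20 nM camptothecin, exposed to pin-transferred compounds, and grown at 37 °C for at least 48 hr. Viability was read as ATP luminescence.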
# TDP1 cell noCPT: qHTS for Inhibitors of human tyrosyl-DNA phosphodiesterase 1 (TDP1): qHTS in cells in absence of CPT | DT40 Tdp1-/- hTDP1 cells, no CPT, ATP luminescence, 48 h | Potency, µM (doses to about 46.2 µM), usual class: inhibitors | hit rate 15% among 420,000 | AID 686978, 2013; note: nearly all actives have a fitted effect of over 55% in size
#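 Readout: luminescence from CellTiter-Glo after 30 min in the dark at RT. Cells: DT40 Tdp1-/- with stable hTDP1, 400/well. Exposure: compounds alone, ≥48 hr, 37 °C.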
# TDP1 block: blocks human tyrosyl-DNA phosphodiesterase 1; hit rate 0.28% among 350,000; recombinant TDP1, AlphaScreen DNA substrate cleavage; Potency, µM (series often up to 130 µM), hits mostly inhibitors; AID 485290; Q9NUW8; note: nearly all actives have a fitted effect of over 40% in size
#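 Tdp1 1 nM final; 15 min RT w/ cpd; substrate 15 nM, 5 min; beads 10 ug/ml, 10 min; AlphaScreen read. Neg ctrl: no enzyme.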
# Numbers stand for hits; n = inactive; u = inconclusive; x = no result given; ! = not active in a repeat; [ ] = remark or other dose. Unless noted, calls come from the whole dose curve; as a rule, active = well fitted curve in the direction sought with a large enough effect; inconclusive = small, poorly fitted or top-dose-only effect, or another doubt; inactive = no such curve, though single readings can be large; an effect the other way counts as inactive or inconclusive.
SMILES,ClpP mod,TDP1 cell CPT,TDP1 cell noCPT,TDP1 block
CCOC(=O)Cn1nnc(-c2cc(OC)c(OC)c(OC)c2)n1,n,n,n,n
Cc1cc(Cl)nc2c(C(C)C)cccc12,n,u,u,n
O=C(OCc1ccc([N+](=O)[O-])cc1)C1CCN(S(=O)(=O)c2ccccc2)CC1,n,n,n,n
COc1ccc(CNc2nc3ccccc3n2CCN2CCOCC2)cc1,n,n,21µM,n
Cn1nc(-c2ccc(OCC(=O)Nc3cccnc3)cc2)c2ccccc2c1=O,n,u,u,n
CC1CN(C(=O)C2(C)CC2(Br)Br)CC(C)O1 (stereo not given),n,n,n,n
COc1ccc(CCN=C(N)Nc2nc(C)cc(C)n2)cc1,x,7.3µM,7.3µM,n
CCS(=O)(=O)N1CCc2cc(C(=O)N3CCN(c4ccc(OC)cc4)CC3)ccc21,n,u,u,n
CC(C)CCNC(=O)c1cccc(-n2cnc3cccnc32)c1,n,u,u,n
CCOC(=O)c1ccc(NC(=O)c2ccco2)cc1,n,n,n,n
Cc1cccc(-n2c(-c3ccccc3)c[nH]c2=S)c1C,x,u,12µM,n
Cn1ccnc1COc1ccc(/C=N/O)cc1,x,n,n,x
Cc1ccc2c(CC(=O)N3CCN(c4cccc(Cl)c4)CC3)coc2c1C,n,u,u,n
COc1cc2c(cc1OC)[C@@H](c1ccccc1)CN(C)CC2,x,n,15µM,x
Cc1csc(NC(=O)CSc2nsc(SCC(=O)Nc3nc(C)cs3)c2C#N)n1,n,16µM,13µM,n
CCCCC(=O)N1CC(=O)Nc2ccc(F)cc2C1c1ccc(F)cc1 (stereo not given),20µM!,u,u,n
COCCCn1c(=O)c2ccccc2n(CC(=O)N2CCCc3ccccc32)c1=O,x,25.9µM,u,n
COc1ccc(CC(=O)N(CCC2=CCCCC2)c2c(N)n(Cc3ccccc3)c(=O)[nH]c2=O)cc1,n,u,u,x
FC(F)(F)c1cccc(N2CCN(c3ncnc4c3nc3n4CCCC3)CC2)c1,n,9.2µM,9.2µM,n
CC(C)Cn1c(N)c(C(=O)COC(=O)c2ccncc2)c(=O)n(C)c1=O,u,n,u,n
COc1ccc(CNc2ncnc3sccc23)cc1,x,5.8µM,4.1µM,n
COc1ccc(N2C(=O)CC(Nc3ccc(C)cc3)C2=O)cc1 (stereo not given),n,n,n,n
COC(=O)c1ccccc1S(=O)(=O)NNC(=O)c1nn(C)c(=O)c2ccccc12,n,n,n,n
OC(c1cccc(Cl)c1)c1nc(/C=C/c2ccc(C(F)(F)F)cc2)cs1 (stereo not given),u,23µM,u,x
N#Cc1ccccc1S(=O)(=O)N1CCN(C(=O)CN(Cc2ccco2)Cc2cccs2)CC1,n,u,16.4µM,x
SMILES,ClpP mod,TDP1 cell CPT,TDP1 cell noCPT,TDP1 block
COc1ccc(-c2noc(CN3CCN(c4ccccc4OC)CC3)n2)cc1OC,n,21µM,u,n
CCn1c(SCC(=O)N(C)CC(=O)Nc2cccc(OC)c2)nnc1-c1ccco1,28µM,n,n,n
O=C(CN1C(=O)CCSc2ccc(S(=O)(=O)N3CCCC3)cc21)Nc1cccc(Cl)c1,n,23µM,u,n
COc1cc(C(=O)NC(=S)Nc2cccc3nc(C)ccc23)cc(OC)c1OC,x,n,n,x
CCC(C)c1ccc(O[C@@H]2O[C@H](CO)[C@@H](O)[C@H](O)[C@H]2NC(C)=O)cc1 (stereo not given in full),x,n[9.04 µM],n[9.04 µM],n
CCOC(=O)CN1C(=O)N2C[C@H]3CON(C)[C@H]3C[C@H]2c2ccccc21,n,u,u,x
CCOC(=O)[C@]12CCCC=C1N(Cc1ccc(Cl)cc1Cl)C(=O)[C@H](CC(=O)NCc1cccc3ccccc13)C2,n,26µM,16µM,x
Cc1ccc(OC(C)C(=O)Nc2cccc(S(=O)(=O)N3CCCCCC3)c2)cc1 (stereo not given),n,u,u,x
